# Results as given in the supplement of paper PMC7156485.
# “And” between values parts separate entries of the source, which are not always exact repeats. Identical values can stand only once. ± gives the standard deviation of the averaged measurements.
# How the values were obtained:
# Conditions in all cases: concentration: 10 µM; 24 h
# HCC1569 [1] = test: cell number relative to DMSO (% of DMSO); higher = more cells (less growth inhibition / toxicity)
# Outline: (§1)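 In 384-well plates holding 800 HCC1569 or TDF cells per well in RPMI with 10% FBS, compounds were tested at 10 µM for 24 h at 37 °C in triplicate. Fixation used 3.7% formaldehyde. Staining used a rabbit anti-H1.0 antibody with an AlexaFluor 647 secondary, plus DAPI. Each value, H1.0 nuclear intensity or cell number, is a median of replicates shown as percent of the plate control, and HCC1569 values were smoothed for positional effects.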
# TDF [2] = test: as above
# Outline: as §1
# TDF [3] = test: H1.0 immunofluorescence intensity relative to DMSO (% of DMSO); higher = stronger H1.0 induction, active = 120 or more
# Outline: as §1
# HCC1569 [4] = test: H1.0 immunofluorescence intensity relative to DMSO (% of DMSO); higher = stronger H1.0 induction, active = 140 or more
# Outline: as §1
# 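For H1.0 immunofluorescence intensity relative to DMSO in this document: TDF is a line of transformed human dermal fibroblasts of mesenchymal origin.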
# 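For cell number relative to DMSO in this document: TDF denotes transformed human dermal fibroblasts of mesenchymal origin.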
SMILES,cell number (HCC1569 [1]),cell number (TDF [2]),H1.0 immunofluorescence intensity (TDF [3]),H1.0 immunofluorescence intensity (HCC1569 [4])
CCOC(=O)C1OC1C(=O)NC(CC(C)C)C(=O)NCCC(C)C (stereo not given),100,93.4,101 (inactive),97.9 (inactive)
COc1cc(CNC(=O)CCCCC=CC(C)C)ccc1O [Capsaicin],99 ± 1.3,99.2 ± 2.3,93.8 (inactive),95.8 (inactive)
"N[C@@H](Cc1ccc(O)c(O)c1)C(=O)O [L-3,4-Dihydroxyphenylalanine]",100,105,89.7 (inactive),90 (inactive)
NC(C(=O)O)C(O)C(=O)O (racemic) [DL-threo-beta-hydroxyaspartic acid],101,110,96.7 (inactive),95.9 (inactive)
"COC1=CC(=O)CC(C)C12Oc1c(Cl)c(OC)cc(OC)c1C2=O (single isomer, unassigned; (+)) [(+)-Griseofulvin]",100,108,99.2 (inactive),95.6 (inactive)
CCC=CCC=CCC=CCC=CCC=CCCCC(=O)O [Eicosapentaenoic acid],106 ± 9.9,103.8 ± 0.71,103 (inactive),99.1 (inactive)
COc1ccc(-c2cc(=O)c3c(O)cc(O)cc3o2)cc1O [Diosmetine],93.5,101,99.2 (inactive),114 (inactive)
Cl.NC(N)=NCCNS(=O)(=O)c1cccc2cnccc12 [HA-1004 hydrochloride],103,116,87.2 (inactive),88.4 (inactive)
C[N+](C)(C)C(Cc1c[nH]c(=S)[nH]1)C(=O)[O-] [L-Ergothioneine],107,102,101 (inactive),100 (inactive)
N#Cc1c(-c2ccccc2)cc(-c2cc(Br)ccc2O)[nH]c1=O [PIM1 Kinase Inhibitor II],103,105,93.5 (inactive),114 (inactive)
O=C1Nc2ccc(I)cc2C1=Cc1cc(Br)c(O)c(Br)c1,98.5 and 105,103,93.5 (inactive) and 85.7 (inactive),110 (inactive) and 83.8 (inactive)
"c1ccc(CNc2nc(NCc3ccccc3)c3ccccc3n2)cc1 [N~2~,N~4~-dibenzyl-2,4-quinazolinediamine]",33.7,39,156 (active),88.7 (inactive)
O=C(C=Cc1ccc(O)c(O)c1)c1ccc(OC2OC(CO)C(O)C(O)C2O)c(O)c1O (stereo not given) [Marein],99.4,108,92 (inactive),91.5 (inactive)
CC(=O)OC1CCC2(C)C(C1)C(OC(C)=O)CC1C2CC2C3CN4CC(C)CCC4C(C)C3CCC21O (stereo not given) [Diacetylkorseveriline],101,109,96.2 (inactive),95.1 (inactive)
COc1cc(-c2ccc(=O)[nH]n2)ccc1OC(F)F [Zardaverine],106 ± 5.7,107 ± 9.4,91.5 (inactive),110 (inactive)
CC(=O)Nc1ccc(NC(=S)NC(=O)c2ccc(C(C)(C)C)cc2)cc1 [p53 Activator (Tenovin-1)],96.5,91.1,104 (inactive),153 (active)
COc1cccc(-c2cn(-c3ccc(CCN4CCC(O)CC4)cc3)c3ncnc(N)c23)c1,45.9,53.9,127 (active),177 (active)
Nc1nc(SCc2ccc([N+](=O)[O-])cc2)c2ncn(C3OC(CO)C(O)C3O)c2n1 (stereo not drawn) [S-(4-Nitrobenzyl)-6-thioguanosine],101,98.2,94.5 (inactive),93.2 (inactive)
"CCCCCC=CCC=CCC=CCCCCCCC(=O)O [8(Z), 11(Z), 14(Z)-Eicosatrienoic Acid]",97.9,101,97.9 (inactive),98.7 (inactive)
C#CCN1C(C)=C(C(=O)OC)C(c2cccc([N+](=O)[O-])c2)C(C(=O)OCC)=C1C (stereo not given),97.2,107,89.2 (inactive),103 (inactive)
CC(C)NCC(O)COc1cccc2[nH]ccc12 (stereo not given) [Pindolol],98 ± 3.1,94.3 ± 2.5,98.8 (inactive),110 (inactive)
"CCN1C(=CC(C)=O)Sc2ccc(OC)cc21 [Cdc2-Like Kinase Inhibitor, TG003]",97.3,112,89.5 (inactive),119 (inactive)
O=C(Nc1cc(C(F)(F)F)cc(C(F)(F)F)c1)c1cc(Cl)ccc1O,57,52.7,115 (inactive),122 (inactive)
Cl.O=C(OCCN1CCOCC1)C1(c2ccccc2)CCCCC1,99.8,111,90.5 (inactive),94 (inactive)
CC(=O)O.NC(=NCCCC(N)C(=O)O)NO [NG-Hydroxy-L-arginine acetate],97.8,107,91.4 (inactive),89.2 (inactive)
